What follows are binders tested against AgAbp1 (assay: SPOT peptide array binding signal intensity (averaged, normalized) (arbitrary units (background-subtracted, floor 0; scale differs between SH3 domains)); higher = stronger binding of the SH3 domain to the peptide).
Method in brief: (§1)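 GST-fused SH3 domains from four yeast species were expressed in E. coli BL21(DE3), purified on glutathione Sepharose and incubated at 10 μg/ml overnight at 4°C in TBS-based blocking buffer on cellulose membranes carrying synthetic 15-mer peptides, with cysteines replaced by serines. Bound protein was detected with anti-GST antibody, an HRP anti-mouse secondary and luminol, then imaged and quantified with Genespotter. Binding signal is the normalized, background-subtracted spot intensity averaged over replicates, in arbitrary units that differ between domains.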

Binder	SPOT peptide array binding signal intensity
TKRKRPARLIFYDSK	113

The binders below were run against AgBbc1 in the same assay as above.
Method in brief: as §1

Binder	SPOT peptide array binding signal intensity
TKRKRPARLIFYDSK	40.2

Each binder was assayed against AgBem1-D1 in the same assay as above.
Method in brief: as §1

Binder	SPOT peptide array binding signal intensity
TKRKRPARLIFYDSK	82

Each binder was assayed against AgBzz1-D1 in the same assay as above.
Method in brief: as §1

Binder	SPOT peptide array binding signal intensity
TKRKRPARLIFYDSK	26

These binders were tested against AgBzz1-D2 in the same assay as above.
Method in brief: as §1

Binder	SPOT peptide array binding signal intensity
TKRKRPARLIFYDSK	20

These binders were tested against AgCyk3 in the same assay as above.
Method in brief: as §1

Binder	SPOT peptide array binding signal intensity
TKRKRPARLIFYDSK	13.5

These binders were tested against AgFus1 in the same assay as above.
Method in brief: as §1

Binder	SPOT peptide array binding signal intensity
TKRKRPARLIFYDSK	436

Each binder was assayed against AgHof1 in the same assay as above.
Method in brief: as §1

Binder	SPOT peptide array binding signal intensity
TKRKRPARLIFYDSK	20.5

The binders below were run against AgHse1 in the same assay as above.
Method in brief: as §1

Binder	SPOT peptide array binding signal intensity
TKRKRPARLIFYDSK	696

Each binder was assayed against AgLsb1 in the same assay as above.
Method in brief: as §1

Binder	SPOT peptide array binding signal intensity
TKRKRPARLIFYDSK	3.5

Each binder was assayed against AgLsb4 in the same assay as above.
Method in brief: as §1

Binder	SPOT peptide array binding signal intensity
TKRKRPARLIFYDSK	122

The binders below were run against AgMyo5 in the same assay as above.
Method in brief: as §1

Binder	SPOT peptide array binding signal intensity
TKRKRPARLIFYDSK	≤ 0

These binders were tested against AgNbp2 in the same assay as above.
Method in brief: as §1

Binder	SPOT peptide array binding signal intensity
TKRKRPARLIFYDSK	236

The binders below were run against AgRvs167 in the same assay as above.
Method in brief: as §1

Binder	SPOT peptide array binding signal intensity
TKRKRPARLIFYDSK	3.67

Each binder was assayed against AgSho1 in the same assay as above.
Method in brief: as §1

Binder	SPOT peptide array binding signal intensity
TKRKRPARLIFYDSK	94.5

What follows are binders tested against AgSla1-D1-D2 in the same assay as above.
Method in brief: as §1

Binder	SPOT peptide array binding signal intensity
TKRKRPARLIFYDSK	1050

These binders were tested against AgSla1-D3 in the same assay as above.
Method in brief: as §1

Binder	SPOT peptide array binding signal intensity
TKRKRPARLIFYDSK	1.25

What follows are binders tested against CaAbp1-D1 in the same assay as above.
Method in brief: as §1

Binder	SPOT peptide array binding signal intensity
TKRKRPARLIFYDSK	717

What follows are binders tested against CaAbp1-D2 in the same assay as above.
Method in brief: as §1

Binder	SPOT peptide array binding signal intensity
TKRKRPARLIFYDSK	662

The binders below were run against CaBbc1 in the same assay as above.
Method in brief: as §1

Binder	SPOT peptide array binding signal intensity
TKRKRPARLIFYDSK	66.5

These binders were tested against CaBem1-D1 in the same assay as above.
Method in brief: as §1

Binder	SPOT peptide array binding signal intensity
TKRKRPARLIFYDSK	16

What follows are binders tested against CaBzz1-D1 in the same assay as above.
Method in brief: as §1

Binder	SPOT peptide array binding signal intensity
TKRKRPARLIFYDSK	108

These binders were tested against CaBzz1-D2 in the same assay as above.
Method in brief: as §1

Binder	SPOT peptide array binding signal intensity
TKRKRPARLIFYDSK	40.2

These binders were tested against CaCyk3 in the same assay as above.
Method in brief: as §1

Binder	SPOT peptide array binding signal intensity
TKRKRPARLIFYDSK	119

What follows are binders tested against CaFus1 in the same assay as above.
Method in brief: as §1

Binder	SPOT peptide array binding signal intensity
TKRKRPARLIFYDSK	876

What follows are binders tested against CaHof1 in the same assay as above.
Method in brief: as §1

Binder	SPOT peptide array binding signal intensity
TKRKRPARLIFYDSK	1.5

The binders below were run against CaHse1 in the same assay as above.
Method in brief: as §1

Binder	SPOT peptide array binding signal intensity
TKRKRPARLIFYDSK	36.8

What follows are binders tested against CaLsb1 in the same assay as above.
Method in brief: as §1

Binder	SPOT peptide array binding signal intensity
TKRKRPARLIFYDSK	1.5

What follows are binders tested against CaLsb4 in the same assay as above.
Method in brief: as §1

Binder	SPOT peptide array binding signal intensity
TKRKRPARLIFYDSK	85

What follows are binders tested against CaMyo5 in the same assay as above.
Method in brief: as §1

Binder	SPOT peptide array binding signal intensity
TKRKRPARLIFYDSK	3.5

These binders were tested against CaNbp2 in the same assay as above.
Method in brief: as §1

Binder	SPOT peptide array binding signal intensity
TKRKRPARLIFYDSK	450

Each binder was assayed against CaRvs167 in the same assay as above.
Method in brief: as §1

Binder	SPOT peptide array binding signal intensity
TKRKRPARLIFYDSK	19.8

What follows are binders tested against CaRvs167-3 in the same assay as above.
Method in brief: as §1

Binder	SPOT peptide array binding signal intensity
TKRKRPARLIFYDSK	240

Each binder was assayed against CaSho1 in the same assay as above.
Method in brief: as §1

Binder	SPOT peptide array binding signal intensity
TKRKRPARLIFYDSK	605

The binders below were run against CaSla1-D1-D2 in the same assay as above.
Method in brief: as §1

Binder	SPOT peptide array binding signal intensity
TKRKRPARLIFYDSK	1

These binders were tested against CaSla1-D3 in the same assay as above.
Method in brief: as §1

Binder	SPOT peptide array binding signal intensity
TKRKRPARLIFYDSK	25

Each binder was assayed against ScAbp1 in the same assay as above.
Method in brief: as §1

Binder	SPOT peptide array binding signal intensity
TKRKRPARLIFYDSK	26

These binders were tested against ScBbc1 in the same assay as above.
Method in brief: as §1

Binder	SPOT peptide array binding signal intensity
TKRKRPARLIFYDSK	22

The binders below were run against ScBem1-D1 in the same assay as above.
Method in brief: as §1

Binder	SPOT peptide array binding signal intensity
TKRKRPARLIFYDSK	22.5

Each binder was assayed against ScBzz1-D1 in the same assay as above.
Method in brief: as §1

Binder	SPOT peptide array binding signal intensity
TKRKRPARLIFYDSK	12

What follows are binders tested against ScBzz1-D2 in the same assay as above.
Method in brief: as §1

Binder	SPOT peptide array binding signal intensity
TKRKRPARLIFYDSK	22

What follows are binders tested against ScCyk3 in the same assay as above.
Method in brief: as §1

Binder	SPOT peptide array binding signal intensity
TKRKRPARLIFYDSK	62

The binders below were run against ScFus1 in the same assay as above.
Method in brief: as §1

Binder	SPOT peptide array binding signal intensity
TKRKRPARLIFYDSK	354

What follows are binders tested against ScHof1 in the same assay as above.
Method in brief: as §1

Binder	SPOT peptide array binding signal intensity
TKRKRPARLIFYDSK	0.5

Each binder was assayed against ScHse1 in the same assay as above.
Method in brief: as §1

Binder	SPOT peptide array binding signal intensity
TKRKRPARLIFYDSK	1060

These binders were tested against ScLsb1 in the same assay as above.
Method in brief: as §1

Binder	SPOT peptide array binding signal intensity
TKRKRPARLIFYDSK	5.5

What follows are binders tested against ScLsb2 in the same assay as above.
Method in brief: as §1

Binder	SPOT peptide array binding signal intensity
TKRKRPARLIFYDSK	5

These binders were tested against ScLsb3 in the same assay as above.
Method in brief: as §1

Binder	SPOT peptide array binding signal intensity
TKRKRPARLIFYDSK	239

These binders were tested against ScLsb4 in the same assay as above.
Method in brief: as §1

Binder	SPOT peptide array binding signal intensity
TKRKRPARLIFYDSK	13

Each binder was assayed against ScMyo3 in the same assay as above.
Method in brief: as §1

Binder	SPOT peptide array binding signal intensity
TKRKRPARLIFYDSK	2.5

The binders below were run against ScMyo5 in the same assay as above.
Method in brief: as §1

Binder	SPOT peptide array binding signal intensity
TKRKRPARLIFYDSK	3

Each binder was assayed against ScNbp2 in the same assay as above.
Method in brief: as §1

Binder	SPOT peptide array binding signal intensity
TKRKRPARLIFYDSK	975

What follows are binders tested against ScPex13 in the same assay as above.
Method in brief: as §1

Binder	SPOT peptide array binding signal intensity
TKRKRPARLIFYDSK	3.5

Each binder was assayed against ScRvs167 in the same assay as above.
Method in brief: as §1

Binder	SPOT peptide array binding signal intensity
TKRKRPARLIFYDSK	23.8

The binders below were run against ScSho1 in the same assay as above.
Method in brief: as §1

Binder	SPOT peptide array binding signal intensity
TKRKRPARLIFYDSK	382

Each binder was assayed against ScSla1-D1-D2 in the same assay as above.
Method in brief: as §1

Binder	SPOT peptide array binding signal intensity
TKRKRPARLIFYDSK	198

What follows are binders tested against ScSla1-D3 in the same assay as above.
Method in brief: as §1

Binder	SPOT peptide array binding signal intensity
TKRKRPARLIFYDSK	13.2

What follows are binders tested against SpAbp1-D1 in the same assay as above.
Method in brief: as §1

Binder	SPOT peptide array binding signal intensity
TKRKRPARLIFYDSK	190

The binders below were run against SpBbc1 in the same assay as above.
Method in brief: as §1

Binder	SPOT peptide array binding signal intensity
TKRKRPARLIFYDSK	3

The binders below were run against SpBzz1-D1 in the same assay as above.
Method in brief: as §1

Binder	SPOT peptide array binding signal intensity
TKRKRPARLIFYDSK	77.5

These binders were tested against SpBzz1-D2 in the same assay as above.
Method in brief: as §1

Binder	SPOT peptide array binding signal intensity
TKRKRPARLIFYDSK	0.75

These binders were tested against SpCyk3 in the same assay as above.
Method in brief: as §1

Binder	SPOT peptide array binding signal intensity
TKRKRPARLIFYDSK	8

The binders below were run against SpHof1 in the same assay as above.
Method in brief: as §1

Binder	SPOT peptide array binding signal intensity
TKRKRPARLIFYDSK	172

The binders below were run against SpHof1-2 in the same assay as above.
Method in brief: as §1

Binder	SPOT peptide array binding signal intensity
TKRKRPARLIFYDSK	27.5

The binders below were run against SpHof1-3 in the same assay as above.
Method in brief: as §1

Binder	SPOT peptide array binding signal intensity
TKRKRPARLIFYDSK	380

Each binder was assayed against SpHse1 in the same assay as above.
Method in brief: as §1

Binder	SPOT peptide array binding signal intensity
TKRKRPARLIFYDSK	299

What follows are binders tested against SpLsb1 in the same assay as above.
Method in brief: as §1

Binder	SPOT peptide array binding signal intensity
TKRKRPARLIFYDSK	4

These binders were tested against SpLsb4 in the same assay as above.
Method in brief: as §1

Binder	SPOT peptide array binding signal intensity
TKRKRPARLIFYDSK	205

These binders were tested against SpMyo1 in the same assay as above.
Method in brief: as §1

Binder	SPOT peptide array binding signal intensity
TKRKRPARLIFYDSK	4.25

What follows are binders tested against SpNbp2 in the same assay as above.
Method in brief: as §1

Binder	SPOT peptide array binding signal intensity
TKRKRPARLIFYDSK	584

The binders below were run against SpPex13 in the same assay as above.
Method in brief: as §1

Binder	SPOT peptide array binding signal intensity
TKRKRPARLIFYDSK	11

The binders below were run against SpRvs167 in the same assay as above.
Method in brief: as §1

Binder	SPOT peptide array binding signal intensity
TKRKRPARLIFYDSK	4.33

The binders below were run against SpSla1-D1-D2 in the same assay as above.
Method in brief: as §1

Binder	SPOT peptide array binding signal intensity
TKRKRPARLIFYDSK	4

What follows are binders tested against SpSla1-D3 in the same assay as above.
Method in brief: as §1

Binder	SPOT peptide array binding signal intensity
TKRKRPARLIFYDSK	7
